Source: PMC11062922 (Nature Chemical Biology, 2023)
Like-named read-outs stand apart in the source and are kept apart here.

How the values were obtained:
Set-up in all cases: species or system human, MV4-11 + K-562 + COLO205 + SK-N-BE2 + OVCAR-8
MAPK11 = details: read-out: apparent Kd, n = 1
CSNK1G1 = details: read-out: apparent Kd, n = 1
MAP2K5 = details: read-out: apparent Kd, n = 1
MERTK = details: read-out: apparent Kd, compound concentrations: 100 nM and 1000 nM (sheet 'Samples'), n = 1
TAOK1 = details: read-out: apparent Kd, n = 1
IRAK1 = details: read-out: apparent Kd; compound concentrations:100 nM and 1000 nM (sheet 'Samples'); n = 1
AKT1 = details: read-out: apparent Kd, n = 1
PRKX;PRKY = details: read-out: apparent Kd, n = 1
CAMK2D = details: read-out: apparent Kd, compound concentrations: 100 nM and 1000 nM (sheet 'Samples'), n = 1
NTRK1 = details: read-out: apparent Kd, n = 1
PIM1 = details: read-out: apparent Kd, n = 1
PRKCI = details: read-out: apparent Kd, n = 1
SYK = details: read-out: apparent Kd, n = 1
MAPK1 = details: read-out: apparent Kd, compound concentrations: 100 nM and 1000 nM (sheet 'Samples'), n = 1
STRADA = details: read-out: apparent Kd, n = 1
TBK1 = details: read-out: apparent Kd; compound concentrations:100 nM and 1000 nM (sheet 'Samples'); n = 1
PRKDC = details: read-out: apparent Kd; compound concentrations: 100 nM and 1000 nM (sheet 'Samples'), CATDS: 3.7580559894827101E-2; n = 1
[1] = compound concentrations:100 nM and 1000 nM (sheet 'Samples')

COc1cccc2c(-c3ccncc3)c(-c3ccc(F)cc3)nn12 [GW468513X]
potency estimated from few doses (MAPK11; compound concentrations: 100 nM and 1000 nM (sheet 'Samples'), CATDS: 3.7828559303077401E-2): 1.64 µM

O=C(O)C(F)(F)F.O=C(O)C(F)(F)F.O=c1[nH]ccc2nc(N[C@@H]3CCCNC3)nc(Nc3ccc(S(=O)(=O)N4CCOCC4)cc3)c12.O=c1[nH]ccc2nc(N[C@@H]3CCCNC3)nc(Nc3ccc(S(=O)(=O)N4CCOCC4)cc3)c12 [GSK2177277A]
potency estimated from few doses (CSNK1G1; compound concentrations: 100 nM and 1000 nM (sheet 'Samples'), CATDS: 7.1909422101758503E-3): 0.882 µM
potency estimated from few doses (MAP2K5; compound concentrations: 100 nM and 1000 nM (sheet 'Samples'), CATDS: 1.4569473169207601E-2): 0.103 µM
potency estimated from few doses (MERTK; CATDS: 1.1592861489919001E-2): 0.181 µM
potency estimated from few doses (TAOK1; compound concentrations: 100 nM and 1000 nM (sheet 'Samples'), CATDS: 1.8448588679872001E-2): 0.0619 µM

CN(C)CC(O)COc1ccc(Nc2nccc(-c3cnn4nc(N5CCOCC5)ccc34)n2)cc1 (stereo not shown) [GW767488X]
potency estimated from few doses (IRAK1): 0.08 µM

Cc1ccccc1-n1ncc(C(=O)c2ccccc2)c1N [RO1151248-000]
potency estimated from few doses (MAPK11; compound concentrations: 100 nM and 1000 nM (sheet 'Samples'), CATDS: 3.0870042087065699E-2): 0.552 µM

CCn1c(-c2nonc2N)nc2c(C#CC(C)(C)O)nc(O[C@@H](CN)c3ccccc3)cc21.O=C(O)C(F)(F)F [GSK1007102B]
potency estimated from few doses (AKT1; [1]): 1.12 µM
potency estimated from few doses (PRKX;PRKY; [1]): 0.0835 µM

O=C(O)C(F)(F)F.O=c1[nH]ccc2nc(N[C@@H]3CCNC3)nc(Nc3cc(Cl)cc(Cl)c3)c12 [GSK2188764A]
potency estimated from few doses (MAP2K5; [1]): 0.207 µM

CCN(CC)Cc1ccc(Nc2nccc(-c3cnn4ncccc34)n2)cc1 [GW780056X]
potency estimated from few doses (CAMK2D; CATDS: 2.8805291945328802E-2): 0.472 µM
potency estimated from few doses (NTRK1; compound concentrations: 100 nM and 1000 nM (sheet 'Samples'), CATDS: 2.09044703121741E-2): 1.14 µM

Cc1cccc(Nc2nc(N[C@H]3CCNC3)ncc2C(N)=O)c1.Cl [GSK2197149A]
potency estimated from few doses (MAP2K5; [1]): 1.17 µM

CCn1c(-c2cccnc2O)nc2cnccc21 [SB-736715]
potency estimated from few doses (AKT1; compound concentrations: 100 nM and 1000 nM (sheet 'Samples'), CATDS: 1.3570938887082299E-2): 1.61 µM
potency estimated from few doses (CSNK1G1; compound concentrations: 100 nM and 1000 nM (sheet 'Samples'), CATDS: 1.6371117072737501E-2): 1.08 µM
potency estimated from few doses (MAPK11; compound concentrations: 100 nM and 1000 nM (sheet 'Samples'), CATDS: 1.30714391114645E-2): 1.76 µM
potency estimated from few doses (PIM1; compound concentrations: 100 nM and 1000 nM (sheet 'Samples'), CATDS: 1.79844140695006E-2): 0.909 µM
potency estimated from few doses (PRKCI; compound concentrations: 100 nM and 1000 nM (sheet 'Samples'), CATDS: 1.2421041550088101E-2): 2 µM
potency estimated from few doses (SYK; compound concentrations: 100 nM and 1000 nM (sheet 'Samples'), CATDS: 1.27185371688364E-2): 1.88 µM

NC(=O)c1cc(-c2ccccc2)cc2c(C3CCNCC3)c[nH]c12 [GSK301362A]
potency estimated from few doses (TAOK1; [1]): 1.5 µM

O=C(O)C(F)(F)F.O=c1[nH]ccc2nc(N[C@@H]3CCNC3)nc(Nc3ccc4c(c3)S(=O)(=O)CC4)c12 [GSK2181306A]
potency estimated from few doses (CSNK1G1; compound concentrations: 100 nM and 1000 nM (sheet 'Samples'), CATDS: 8.6672996654843307E-3): 1.38 µM
potency estimated from few doses (MAP2K5; compound concentrations: 100 nM and 1000 nM (sheet 'Samples'), CATDS: 1.2089918500056101E-2): 0.509 µM
potency estimated from few doses (MAPK1; CATDS: 9.4433771330179501E-3): 1.02 µM
potency estimated from few doses (SYK; compound concentrations: 100 nM and 1000 nM (sheet 'Samples'), CATDS: 8.7741915408421998E-3): 1.32 µM

Cl.Cl.NC(CNC(=O)c1cc(Br)c(-c2ccnc3[nH]ccc23)s1)c1ccccc1.NC(CNC(=O)c1cc(Br)c(-c2ccnc3[nH]ccc23)s1)c1ccccc1 (stereo not shown) [GSK1322949A]
potency estimated from few doses (NTRK1; compound concentrations: 100 nM and 1000 nM (sheet 'Samples'), CATDS: 2.41440168152992E-2): 2.14 µM
potency estimated from few doses (PRKCI; compound concentrations: 100 nM and 1000 nM (sheet 'Samples'), CATDS: 2.43099453780894E-2): 2.1 µM

COc1cc[nH]c1/C=C1\C(=O)Nc2ccc(F)c(C#CC3(O)CCNCC3)c21.Cl [RO0282986-001]
potency estimated from few doses (CAMK2D; CATDS: 2.4491980048065101E-2): 0.142 µM
potency estimated from few doses (NTRK1; compound concentrations: 100 nM and 1000 nM (sheet 'Samples'), CATDS: 9.7350807133640294E-3): 1.47 µM
potency estimated from few doses (STRADA; compound concentrations: 100 nM and 1000 nM (sheet 'Samples'), CATDS: 9.4665319729240003E-3): 1.66 µM

c1cnn2ncc(-c3ccnc(Nc4ccc5c(c4)OCCO5)n3)c2c1 [GW806290X]
potency estimated from few doses (AKT1; compound concentrations: 100 nM and 1000 nM (sheet 'Samples'), CATDS: 2.02119935433384E-2): 1.93 µM

CNc1cc(-c2ccc3c(N)n[nH]c3c2)nc(N)n1 [GSK2224810A]
potency estimated from few doses (CSNK1G1; [1]): 2.2 µM

CC(C)Oc1ccc2c(-c3ccnc(Nc4ccc(N5CCN(C)CC5)cc4)n3)cnn2n1 [GW696155X]
potency estimated from few doses (IRAK1): 0.769 µM
potency estimated from few doses (TAOK1; [1]): 1.58 µM
potency estimated from few doses (TBK1): 0.621 µM

CC(C)Nc1cc(-c2ccc3c(N)n[nH]c3c2)nc(N)n1 [GSK2221681A]
potency estimated from few doses (PRKX;PRKY; [1]): 1.27 µM

CS(=O)(=O)CCn1c(=O)c(Oc2ccc(F)cc2F)cc2cnc(NC3CCOCC3)nc21 [RO5027956-000]
potency estimated from few doses (MAPK11; [1]): 1.73 µM

Cc1occc1-c1nc(N)c(OC[C@@H](N)Cc2c[nH]c3ccccc23)cc1-c1cc2c(C)n[nH]c2cn1 [GSK1660450B]
potency estimated from few doses (CSNK1G1; [1]): 1.34 µM
potency estimated from few doses (PIM1; [1]): 0.0927 µM
potency estimated from few doses (TAOK1; [1]): 0.012 µM

Cn1cc(C2=C(c3c(S(C)=O)n(C)c4ccccc34)C(=O)NC2=O)c2ccccc21 (stereo not shown) [RO0317379-000]
potency estimated from few doses (MERTK; CATDS: 0.152685994301652): 0.59 µM

Nc1nc(-c2ccc3c(N)n[nH]c3c2)cc(N2CCCC(NC(=O)c3ccccc3)C2)n1 (stereo not shown) [GSK2286775B]
potency estimated from few doses (TBK1): 0.342 µM

CCn1c(-c2nonc2N)nc2cncc(Br)c21 [SB-738004]
potency estimated from few doses (PRKCI; [1]): 0.483 µM

Cc1cc(NC(=O)c2cccc(NC(=O)/C=C/CN(C)C)c2)ccc1Nc1nccc(-c2cccnc2)n1 [JNK-IN-7]
potency estimated from few doses (IRAK1): 0.111 µM

COc1cc[nH]c1/C=C1\C(=O)Nc2ccc(F)c(C#C[C@@H](O)[C@@H](N)[C@@H](C)O)c21 [RO0283120-000]
potency estimated from few doses (NTRK1; [1]): 1.43 µM
potency estimated from few doses (STRADA; [1]): 2.01 µM

O=C1N=C(NCCc2ccccc2Cl)S/C1=C\c1ccc2ncccc2c1 [RO4498484-000]
potency estimated from few doses (PRKX;PRKY; compound concentrations: 100 nM and 1000 nM (sheet 'Samples'), CATDS: 5.9384973682941697E-2): 1.83 µM

CCn1c(-c2nonc2N)nc2cncc(C(=O)N3CC[C@H](N)C3)c21.Cl [SB-772077-B]
potency estimated from few doses (PIM1; [1]): 0.0308 µM
potency estimated from few doses (PRKCI; [1]): 0.606 µM

O=C(Nc1n[nH]c2nc(-c3ccccc3O)ccc12)C1CC1 [SB-711880]
potency estimated from few doses (SYK; [1]): 1.76 µM

Nc1nccc(-c2ccc3c(N)n[nH]c3c2)n1 [GSK1034945A]
potency estimated from few doses (PRKCI; [1]): 1.24 µM

CCC(CC)(CC)n1cnc2c(N)ncnc21 [SKF-97620]
potency estimated from few doses (MAPK1; CATDS: 2.7105315036477701E-2): 1.35 µM
potency estimated from few doses (PRKDC): 0.583 µM
potency estimated from few doses (STRADA; compound concentrations: 100 nM and 1000 nM (sheet 'Samples'), CATDS: 2.3464375070220901E-2): 2.22 µM

CN[C@H](C#Cc1c(F)ccc2c1/C(=C/c1[nH]ccc1OC)C(=O)N2)CO.Cl [RO0283049-001]
potency estimated from few doses (NTRK1; compound concentrations: 100 nM and 1000 nM (sheet 'Samples'), CATDS: 2.3877325037377599E-2): 0.949 µM

COc1cc[nH]c1/C=C1\C(=O)Nc2ccc([N+](=O)[O-])c(N3CC[C@@H](O)C3)c21 [RO0504985-000]
potency estimated from few doses (NTRK1; compound concentrations: 100 nM and 1000 nM (sheet 'Samples'), CATDS: 3.6845933962960403E-2): 0.886 µM
